# Measured values from the OligoGym collection.
# Biological target: CRYGS
# Assay: pooled miR-30 sensor sort-seq; sequence = guide strand
# Conditions: shRNA
# Further: reference of the scale not given here.
row,Sequence,sensor-assay potency score (higher = more potent)
1,TAATGGAGTTGCAGCGACTTAG,-1.4
2,TTGAAAATTTTTGTCTTCATAG,-1.17
3,TTTCATACATCTGACCACTAAA,-1.27
4,TTTCTCAAAGATCTGAATCTTA,0.174
5,TGGAGTTGCAGCGACTTAGGTA,-0.835
6,TACAGGAGTGGATCTCTCGCAT,-0.237
7,TTCATAGAAAGTAATCTTGGTT,-0.0295
8,TATACTGGCCTCCACTAGGCAG,-0.983
9,TATGTGTGGAAATCTGCACAGT,-0.978
10,TTTGTCTTCATAGAAAGTAATC,-1.62
11,TTAATGGAGTTGCAGCGACTTA,-1.8
12,AAAGATCTGAATCTTATACTGG,0.0834
13,TCCACTTTAATGGAGTTGCAGC,-1.52
14,TGATGGAAGGGCAATCTTCGGT,-1.06
15,TGAACAGCTCTGCAGGAGCTGA,-1.21
16,TTACAGGAGTGGATCTCTCGCA,0.0996

# Biological target: CSE1L
# Assay: as above
# Conditions: shRNA
row,Sequence,sensor-assay potency score (higher = more potent)
1,TTGGGTTCTTACTAACAGCTAA,-0.417
2,TAATATATTTGATACCGTCAGC,-0.712
3,TACATTTCCAGATACCTTCTGA,-0.0308
4,TAGAAGATAAAAACCTTGGTGG,0.264
5,TTAATCAAGAGAGGAATCGAGA,-0.818
6,TTCATCTTCAACAATTCTCCAG,-0.255
7,TATTGCTTCAAACATGTAGTGA,-0.339
8,TTGTGTAATTCCATGCTTCTGT,-0.12
9,AAAACTTGCATAATCCTCGTAC,0.387
10,TAGCAGAATCTCAACAAACGGT,-0.43
11,TTCTGTGGAAAATCTTCTCTGC,0.43
12,TAACAGCTAATAGCTTCTGTGT,-1.13
13,TTAGCTTTGCAAGTTATTCTTA,0.362
14,TTATGGATAAACATATTGCTTC,-0.779
15,TATATTGGTCAACTGATTCAGG,-0.381
16,TAAGTATGAACAACAATACTTT,-0.402
17,TTGACTTAAATTCATGACGGTA,-0.629
18,TTTTAAATAATGAATGTGCTGT,0.306
19,TTGACCTACAGGATCATGCTCT,0.379
20,TTGAATTGCATTACTTACCAAC,-0.851
21,TAAGATTTCAGTAAACACCAAA,-0.574
22,TCATCTTCAACAATTCTCCAGT,-0.0113
